VACV Venus inh – qHTS for Stage-Specific Inhibitors of Vaccinia Orthopoxvirus: Venus Reporter Primary qHTS; Vaccinia virus Venus reporter expression, fluorescence; Potency, µM (titrated, usually from 36.5 µM), usual class: inhibitors; 0.46% of 330,000 active; calls by dose curve; tested in A549 cells; also: nearly all actives have a fitted effect of over 30% in size
Pf growth 96h – Primary qHTS for delayed death inhibitors of the malarial parasite plastid, 96 hour incubation; Potency, µM (doses to about 28.7 µM), usual class: inhibitors; AID 504834, 2011; P. falciparum luciferase reporter growth, 96 h; 6.9% of 320,000 active
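P. falciparum expressing integrated firefly luciferase grown in erythrocytes (2% hematocrit, 0.05% parasitemia final) with compounds for 96 hours at 37 C, 5% CO2. Growth inhibition read as loss of luminescence after adding luciferase detection reagent.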
NS1 function inh – qHTS Assay for Inhibitors of Influenza NS1 Protein Function; Potency, µM (series often up to 46.1 µM); 0.4% of 270,000 active; AID 2326, 2010; calls by dose curve; also: actives are rising curves; nearly all actives have a fitted effect of over 50% in size
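A cell-based growth assay was used: compounds that relieve NS1-induced slow growth of budding yeast raise OD600. Assay medium was yeast nitrogen base with ammonium sulphate and -URA supplement, pH 6.0, with 2% galactose.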
HCV inh – qHTS Assay for Inhibitors of Hepatitis C Virus (HCV) | Huh7.5.1 HCVcc-Cre infection, luciferase reporter, 44 h | Potency, µM (highest dose often 41.8 µM), hits mostly inhibitors | 3.4% of 340,000 active | AID 651820, 2012
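1,000 cells/well; 4 h culture; + compound; + HCVcc-Cre (~0.5 moi); 44 h; luciferase substrate, RT 15 min; read 15 sec.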
Pf growth 48h – Primary qHTS for delayed death inhibitors of the malarial parasite plastid, 48 hour incubation; 5.9% of 310,000 active; Potency, µM (series often up to 28.7 µM), actives largely listed as inhibitors; AID 504832, 2011; P. falciparum luciferase growth in erythrocytes, 48 h
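Read-out is firefly luciferase luminescence from an integrated reporter in P. falciparum, so falling signal marks reduced parasite growth. Infected erythrocytes were at 2% hematocrit and 0.1% parasitemia (final) in Albumax-supplemented RPMI 1640.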
Vaccinia mCherry – qHTS for Stage-Specific Inhibitors of Vaccinia Orthopoxvirus: mCherry Reporter Primary qHTS. Vaccinia virus mCherry reporter infection, fluorescence. 0.63% of 310,000 active. Potency, µM (highest dose often 36.5 µM), most hits filed as inhibitors; calls by dose curve; tested in A549 cells; also: nearly all actives have a fitted effect of over 35% in size
Large screens that a line does not name were inactive; ! = not confirmed by another sample. The list is not random: actives were taken first. Their share in the collection is about 11%. Unless noted, calls follow the shape of the dose curve; as a rule, active = well fitted inhibition curve with a large enough effect; inconclusive = small, poorly fitted or top-dose-only effect, or another doubt; inactive = no such curve, though single readings can be large or run the other way.

COc1ccc(C(=O)Nc2ccccc2N2CCCCC2)cc1[N+](=O)[O-]	Pf growth 96h 12µM, HCV inh inconclusive, Pf growth 48h inconclusive (no result: VACV Venus inh, Vaccinia mCherry)
C=CCn1c(SCCCCCC)nc(O)cc1=O	Pf growth 96h 6.57µM, NS1 function inh inconclusive
N#Cc1ccccc1Sc1ccccc1C(=O)Nc1ccc2ccccc2c1	Pf growth 96h inconclusive, NS1 function inh inconclusive, HCV inh inconclusive, Vaccinia mCherry inconclusive
O=C(CNS(=O)(=O)c1ccc(Br)s1)Nc1ccc2c(c1)OCCO2	Pf growth 96h 13.1µM, Pf growth 48h inconclusive
Cc1cc(C)cc(NC(=O)CSc2nc3c(cnn3-c3ccc(F)cc3)c(=O)[nH]2)c1	none (no result: Pf growth 96h, NS1 function inh, HCV inh, Pf growth 48h)
O=C(Nc1ccccc1OC(=O)N1CCOCC1)N1CCOCC1	none
Cc1c(C)c2c(OCC(=O)N[C@@H](C)C(=O)O)cc3c(c2oc1=O)CCC(C)(C)O3	none
Cc1cccc(S(=O)(=O)c2c(N)n(/N=C/c3cccnc3)c3nc4ccccc4nc23)c1	HCV inh inconclusive (no result: Pf growth 96h)
N#Cc1c(NC(=O)C(=O)NCCCN2CCOCC2)sc2c1CCCC2	none (no result: VACV Venus inh, Vaccinia mCherry)
C/C(=N\NC(=O)C1(C)CC1(Br)Br)c1ccc(NC(=O)c2ccc(C)o2)cc1 (stereo not drawn)	Pf growth 96h 9.28µM, HCV inh inconclusive, Pf growth 48h inconclusive
CCOC(=O)C1(CC2CCCCO2)CCN(Cc2cc3ccccc3[nH]2)CC1 (stereo not drawn)	VACV Venus inh inconclusive, Pf growth 96h inconclusive, HCV inh inconclusive, Vaccinia mCherry 2.5µM
CCCCOC(=O)n1c(SCC(=O)N(CC)CC)nc2ccccc21	Pf growth 96h 2.6µM
COc1ccc2nc(/N=C(\N)NC(=O)N3c4ccccc4Sc4ccccc43)nc(C)c2c1	Pf growth 96h inconclusive, NS1 function inh inconclusive, Pf growth 48h inconclusive
COc1ccc(N2C(=O)CN(Cc3cc(OC)c(OC)c(OC)c3)C2=S)cc1	HCV inh inconclusive, Pf growth 48h inconclusive (no result: NS1 function inh)
Cc1ccc2c(c1)C1CN(C)CCC1N2Sc1ccccc1[N+](=O)[O-] (stereo not drawn)	Pf growth 96h 10µM, Pf growth 48h inconclusive, Vaccinia mCherry inconclusive
NC1=C(Cl)C(=O)c2ccc(S(N)(=O)=O)cc2C1=O	VACV Venus inh 0.5µM, HCV inh 0.56µM, Vaccinia mCherry inconclusive (no result: Pf growth 96h, NS1 function inh, Pf growth 48h)
CCc1ccccc1NC(=O)CSc1nc2n[nH]c(C)c2c(=N)n1-c1cccc(OC)c1	HCV inh inconclusive, Pf growth 48h 13.1µM (no result: VACV Venus inh, Pf growth 96h, Vaccinia mCherry)
COc1ccc(C(CNC(=O)C(CCSC)NC(=O)c2ccccc2OC)N2CCCCC2)cc1 (stereo not drawn)	Pf growth 96h 11.7µM, Pf growth 48h inconclusive
CC(C)(C)NCC(O)c1cc(Cl)c(N)c(Cl)c1 (stereo not drawn)	Pf growth 96h 11µM!, Pf growth 48h 12µM
CCCCCCSc1nc(O)c(C2OC(=O)c3c2ccc(OC)c3OC)c(=O)n1CC (stereo not drawn)	Pf growth 96h inconclusive (no result: Pf growth 48h, Vaccinia mCherry)
COc1ccc2[nH]c(C(=O)N3CCc4ccccc4C3)c(C)c2c1	Pf growth 96h inconclusive, HCV inh 11µM, Pf growth 48h inconclusive (no result: VACV Venus inh, Vaccinia mCherry)
COc1cc(CCC(=O)Nc2ccc(S(=O)(=O)NC3=NCCCCC3)cc2)cc(OC)c1OC	Pf growth 96h 10µM (no result: NS1 function inh)
C[C@H]1CN=C2N(CCNC(=O)CCC3CCCCC3)[C@H](Cc3ccc(O)cc3)CN21	Pf growth 96h 12µM
Cc1cccc(-n2ccnc2SCC(=O)Nc2cccc(S(=O)(=O)NC3=NCCC3)c2)c1C	Pf growth 48h 10µM (no result: NS1 function inh)
CCOC(=O)c1c(C)[n+](-c2ccc(C)cc2)c(CC)c2cc(OC)c(OC)cc12	Pf growth 96h 0.738µM, HCV inh inconclusive, Pf growth 48h 0.828µM (no result: VACV Venus inh, Vaccinia mCherry)
N=c1c(C(=O)NCCc2ccccc2)cc2c(=O)n3ccccc3nc2n1Cc1ccco1	HCV inh inconclusive, Pf growth 48h 2.3µM
CCOC(=O)CSc1nc(-c2ccc(Cl)cc2)cc(C(F)(F)F)c1C#N	none (no result: Pf growth 96h, NS1 function inh, HCV inh, Pf growth 48h)
CCOC(=O)c1[nH]cnc1C(=O)NC1CCN(C(=O)OC(C)(C)C)CC1	Pf growth 96h inconclusive (no result: NS1 function inh)

Bioassay records (PubChem)
